# Only some compounds are listed: those with a hit (about 3.1% of all), similar ones and a draw of the others.
# IDH1 R132H inh: inhibitors of human mutant IDH1 R132H. O75874. IDH1-R132H enzyme, NADPH consumption, diaphorase/resazurin fluorescence. Potency, µM (top dose mostly 76.6 µM), for the others: at the highest dose activity change, negative = inhibition, usual class: inhibitors. hit rate 0.093% among 390,000. AID 602179; further: on the % scale 0 is the no-effect control and ±100 the full control effect; nearly all actives have a fitted effect of over 65% in size
#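 IDH1-R132H (0.5 ug/mL) preincubated 30 min with compound, then NADPH (0.016 mM) and alpha-KG (2 mM) added; 80 min at RT, pH 7.5. Remaining NADPH coupled via diaphorase/resazurin to fluorescence (540/590 nm); concentration-response curves normalized to no-enzyme control.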
# Nrf2 inh: blocks Nrf2 signaling. hit rate 2.1% among 360,000. Potency, µM (highest dose often 46 µM), for inactives: top-dose activity change, negative = inhibition, usual class: inhibitors. A549 ARE-Fluc reporter, luciferase luminescence, 18-24 h; further: on the % scale 0 is the no-effect control and ±100 the full control effect; nearly all actives have a fitted effect of over 60% in size
#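 Quantitative HTS in A549 cells stably bearing an antioxidant response element-firefly luciferase construct. Inhibition of Nrf2-driven transcription was scored by luminescence after 18-24 h of compound exposure at 37 °C.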
# TrxR1 substrate: substrates of rat thioredoxin reductase 1; hit rate 0.01% among 390,000; purified TrxR1 substrate turnover, NADPH consumption readout; O89049; Potency, µM (top dose mostly 114 µM), inactives show at the top dose activity change, negative = substrate turnover; further: on the % scale 0 is the no-effect control and ±100 the full control effect; nearly all actives have a fitted effect of over 50% in size
# Target sequence (O89049 whole entry, looked up): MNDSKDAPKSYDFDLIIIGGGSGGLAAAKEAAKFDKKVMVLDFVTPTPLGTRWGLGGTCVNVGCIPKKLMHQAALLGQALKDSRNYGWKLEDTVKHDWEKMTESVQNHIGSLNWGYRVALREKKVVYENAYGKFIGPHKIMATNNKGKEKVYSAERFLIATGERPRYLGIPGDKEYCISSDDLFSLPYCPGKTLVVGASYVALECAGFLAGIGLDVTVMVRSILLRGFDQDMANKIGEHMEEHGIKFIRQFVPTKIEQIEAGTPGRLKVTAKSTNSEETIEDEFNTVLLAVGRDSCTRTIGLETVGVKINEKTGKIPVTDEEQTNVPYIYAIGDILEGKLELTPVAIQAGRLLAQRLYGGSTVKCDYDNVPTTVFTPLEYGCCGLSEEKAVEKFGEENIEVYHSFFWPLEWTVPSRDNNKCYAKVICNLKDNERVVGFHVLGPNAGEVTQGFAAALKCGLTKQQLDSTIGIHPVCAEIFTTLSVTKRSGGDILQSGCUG
#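 Rat TrxR1, dispensed at 90 nM, was prereduced with 400 uM NADPH (final) for 5 min at ~22 deg C, then incubated with compound 15 min before 400 uM selenite. A first-read NADPH fluorescence drop versus no-compound background flagged substrates.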
# A549 viability: counter-screen for Nrf2 inhibitors: cytotoxicity in A549 cells; A549 ARE-Fluc cells, CellTiter-Fluor viability, 18-24 h; Potency, µM (titrated, usually from 46 µM), for the others: at the top dose activity change, negative = cytotoxicity, actives largely listed as inhibitors; hit rate 0.16% among 390,000; AID 504648; further: on the % scale 0 is the no-effect control and ±100 the full control effect
#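 Cytotoxicity counterscreen: CellTiter-Fluor fluorescence was measured in A549 ARE_Fluc cells after 18-24 h of compound exposure in a concentration series. The subsequent BugLite luminescent read reports ARE-luciferase activity.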
# rTrxR1 inhibitor: rat TrxR1 inhibition. O89049. recombinant rTrxR1, NADPH fluorescence consumption, selenite substrate. Potency, µM (highest dose often 114 µM), inactives show top-dose activity change, negative = inhibition, most hits filed as inhibitors. hit rate 1% among 390,000. AID 588453; further: on the % scale 0 is the no-effect control and ±100 the full control effect; nearly all actives have a fitted effect of over 65% in size
#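 Rat TrxR1 (90 nM in the dispensed reagent) was pre-reduced with 400 uM NADPH for 5 min at room temperature, then incubated with compound for 15 min. After 400 uM selenite was added, NADPH fluorescence (Ex 340/Em 450 nm) was followed for 8 min.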
# Mito fusion yeast: inhibitors of mitochondrial division or activators of mitochondrial fusion; S. cerevisiae fusion-defective mutant growth rescue, CellTiterGlo 48 h; Potency, µM (titrated, usually from 46.1 µM), for inactives: at the top dose growth rescue (activation), most hits filed as activators; hit rate 0.23% among 320,000; AID 485298; further: % of control where 0% means no effect; nearly all actives have a fitted effect of over 45% in size
#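 S. cerevisiae fusion-defective temperature-sensitive mutants (e.g. fzo1-1, mgm1-5) grown 48 h at 37C in YPEG (ethanol/glycerol non-fermentable) medium with 23 nl compound per well; growth rescue read as CellTiterGlo luminescence.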
# Starred values were filed as active, the others as inactive; ? = inconclusive; . = no result shown; [ ] = dose if it differs, or a comment. The call rests on the fitted dose curve; in most records, active means well fitted curve in the direction sought with a large enough effect; inconclusive means small, poorly fitted or top-dose-only effect, or another doubt; inactive means no such curve, though single readings can be large; an effect the other way counts as inactive or inconclusive. Potency means the concentration at half of the fitted maximal effect.
SMILES,IDH1 R132H inh,Nrf2 inh,TrxR1 substrate,A549 viability,rTrxR1 inhibitor,Mito fusion yeast
CCN(CC(O)CON=C1c2ccccc2-c2ccccc21)S(=O)(=O)c1ccc(Cl)cc1 (centres undefined),3%,?,4%,-16%,-1%,11%
CC(C)Cn1c(N)c(C(=O)CCl)c(=O)n(C)c1=O,0%,-14%,3%,-2%,?,-3%
C=CCOc1c(Br)cc(CNc2ccc(NC(=O)CCC)cc2)cc1OCC,2%,15µM*,-8%,-17%,-11%,-2%
O=c1[nH]c2cc3c(cc2cc1C(c1nnnn1CC1CCCO1)N1CCCCCC1)OCCO3 (centres undefined),-3%,7%,14%,7%,22µM*,2%
Cc1cc2ccccc2n1CCNC(=O)c1ccc(Br)o1,3%,-6%,13%[57.1 µM],-23%,10µM*,4%
Cc1ccc(-n2cc(-c3ccccc3)c3c(N4CCCCC4)ncnc32)cc1,8%,.,6%[57.1 µM],11%,10%[57.1 µM],.
C(=N\Nc1nc(N2CCOCC2)nc(N2CCOCC2)n1)/c1ccco1,.,.,.,.,.,-2%
CC1CCCC(C)N1C(=O)CSc1nnc(C2CCCCC2)o1 (centres undefined),2%,14%,-6%,2%,-4%,6.3µM*
CCc1nnc(NC(=O)c2cccc(C(=O)Nc3nnc(CC)s3)n2)s1,9%,0.26µM*,5%,?,15%,5%
CC(C)C[C@H](N)c1nnc(S(=O)(=O)Cc2cccc(F)c2)o1,9%,?,11%[57.1 µM],-26%,0.63µM*,5%
O=C(CCN1C(=O)/C(=C/c2ccc3c(c2)OCO3)SC1=S)Nc1ccc(C(=O)O)cc1,-3%,-3%,-1%,1%,-5%,-1%
CC(=O)[C@@]1(O)CC[C@H]2[C@@H]3C[C@H](C)C4=CC(=O)C=C[C@]4(C)[C@@]3(F)[C@@H](O)C[C@@]21C,-15%,?,-6%,9%,-23%,-2%
CCC1(C)NC(c2ccc3c(c2)OCO3)=CC(c2ccccc2O)N1 (centres undefined),.,6%,9%[0.0914 µM],1%,-9%,.
CC(C)(C)Nc1nc(N2CCCC2)nc(N2CCCC2)n1,11%,?,-4%,15µM*,2%,-6%
CC(C)(C)c1cc(NC(=O)CCl)n(-c2ccccc2)n1,11%,-1%,9%,-1%,?,-15%
Cc1cccc(C)c1NC(=O)CN(C)C(=O)c1cccc(S(=O)(=O)N2CCN(c3ccccc3)CC2)c1,4%,-26%,-9%,4%,-4%,3%
NS(=O)(=O)c1ccc(NC(=S)NC2CCCCCC2)cc1,1%,15%,-5%,12%,16µM*,-1%
Cc1ccc(NC(=O)c2ccc(=O)n(CC(=O)Nc3cc(C)cc(C)c3)n2)cc1,4%,.,4%[57.1 µM],-3%,16%[57.1 µM],.
CC(/C=C/c1ccco1)=N/NC(=O)c1ccccc1Cl,0%,?,12%[57.1 µM],-1%,16µM*,0%
CN1C(=O)/C(=N\OC(=O)c2ccccc2Cl)c2ccccc21,-1%,?,5%,-2%,10µM*,15%
COc1cccc(-n2nnnc2SCC(=O)Nc2ccccc2OC)c1,1%,-27%,-3%,7%,12%,1%
Cc1ccc(NC(=O)COc2ccc(-c3nnco3)cc2)cc1S(=O)(=O)N1CCOCC1,-7%,23µM*,7%,1%,18%,1%
COc1ccc(/C=N/NC(=O)c2cc(C(C)(C)C)[nH]n2)cc1COc1ccc(F)cc1F,-1%,21µM*,-2%,?,26%,-3%
N=C(N)SCCc1ccc(CCSC(=N)N)cc1,.,.,1%[57.1 µM],.,1%[57.1 µM],21µM*
N#Cc1cccc(NCC(=O)Nc2cccc(S(=O)(=O)N3CCCCC3)c2)c1,2%,?,3%,-2%,18%,-1%
N#Cc1ccc(-c2cccnc2)nc1SCc1ccc(Cl)cc1Cl,0%,-27%,34%,-3%,40%,4%
COC(=O)C(NC(=O)CCc1c(C)nc2c(-c3ccccc3)c(C)nn2c1C)C(C)C (centres undefined),1%,-11%,-3%,3%,1%,.

# Bioassay records deposited in PubChem BioAssay by National Center for Advancing Translational Sciences (NCATS).
